The record followed here is ChEMBL document CHEMBL1961873, “Compounds: GSK PKIS; Assays: Nanosyn kinase panel” (2012).

SMILES strings stand for the structures. “And” between values parts separate entries of the source, which are not always exact repeats. Equal values may be shown once.

Assay [1] has as its target T1, Ephrin type-B receptor 2 (Homo sapiens) (UniProt P29323).
T1 sequence (whole entry): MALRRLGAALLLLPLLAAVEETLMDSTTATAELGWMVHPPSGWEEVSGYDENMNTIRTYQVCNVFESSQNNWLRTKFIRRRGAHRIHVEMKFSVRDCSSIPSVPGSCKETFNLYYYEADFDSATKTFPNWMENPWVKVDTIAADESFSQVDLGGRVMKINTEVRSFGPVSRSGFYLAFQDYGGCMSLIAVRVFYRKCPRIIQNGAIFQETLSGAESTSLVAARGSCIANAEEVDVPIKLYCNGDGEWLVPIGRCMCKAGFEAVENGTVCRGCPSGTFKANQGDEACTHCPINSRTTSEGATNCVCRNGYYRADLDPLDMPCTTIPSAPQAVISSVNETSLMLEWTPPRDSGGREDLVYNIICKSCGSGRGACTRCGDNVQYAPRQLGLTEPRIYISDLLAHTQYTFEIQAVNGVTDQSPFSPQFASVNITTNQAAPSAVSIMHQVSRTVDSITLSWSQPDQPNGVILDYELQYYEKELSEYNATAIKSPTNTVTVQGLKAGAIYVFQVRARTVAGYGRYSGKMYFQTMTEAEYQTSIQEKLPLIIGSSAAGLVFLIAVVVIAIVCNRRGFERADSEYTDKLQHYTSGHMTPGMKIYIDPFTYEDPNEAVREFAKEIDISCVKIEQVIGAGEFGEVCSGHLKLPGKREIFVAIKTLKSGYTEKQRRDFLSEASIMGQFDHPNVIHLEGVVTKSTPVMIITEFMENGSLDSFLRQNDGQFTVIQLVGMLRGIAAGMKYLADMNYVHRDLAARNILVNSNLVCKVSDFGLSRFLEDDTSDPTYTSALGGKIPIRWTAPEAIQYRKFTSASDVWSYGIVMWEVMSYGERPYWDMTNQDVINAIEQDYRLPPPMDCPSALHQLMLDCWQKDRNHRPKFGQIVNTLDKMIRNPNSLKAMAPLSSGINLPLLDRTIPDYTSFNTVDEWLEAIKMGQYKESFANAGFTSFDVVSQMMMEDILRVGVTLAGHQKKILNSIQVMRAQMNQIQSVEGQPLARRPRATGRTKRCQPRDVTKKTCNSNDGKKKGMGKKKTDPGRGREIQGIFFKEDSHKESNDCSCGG
The following applies: at 1 µM.

Assay [2] concerns the target T2, Ephrin type-B receptor 3 (Homo sapiens) (UniProt P54753).
T2 sequence (whole entry): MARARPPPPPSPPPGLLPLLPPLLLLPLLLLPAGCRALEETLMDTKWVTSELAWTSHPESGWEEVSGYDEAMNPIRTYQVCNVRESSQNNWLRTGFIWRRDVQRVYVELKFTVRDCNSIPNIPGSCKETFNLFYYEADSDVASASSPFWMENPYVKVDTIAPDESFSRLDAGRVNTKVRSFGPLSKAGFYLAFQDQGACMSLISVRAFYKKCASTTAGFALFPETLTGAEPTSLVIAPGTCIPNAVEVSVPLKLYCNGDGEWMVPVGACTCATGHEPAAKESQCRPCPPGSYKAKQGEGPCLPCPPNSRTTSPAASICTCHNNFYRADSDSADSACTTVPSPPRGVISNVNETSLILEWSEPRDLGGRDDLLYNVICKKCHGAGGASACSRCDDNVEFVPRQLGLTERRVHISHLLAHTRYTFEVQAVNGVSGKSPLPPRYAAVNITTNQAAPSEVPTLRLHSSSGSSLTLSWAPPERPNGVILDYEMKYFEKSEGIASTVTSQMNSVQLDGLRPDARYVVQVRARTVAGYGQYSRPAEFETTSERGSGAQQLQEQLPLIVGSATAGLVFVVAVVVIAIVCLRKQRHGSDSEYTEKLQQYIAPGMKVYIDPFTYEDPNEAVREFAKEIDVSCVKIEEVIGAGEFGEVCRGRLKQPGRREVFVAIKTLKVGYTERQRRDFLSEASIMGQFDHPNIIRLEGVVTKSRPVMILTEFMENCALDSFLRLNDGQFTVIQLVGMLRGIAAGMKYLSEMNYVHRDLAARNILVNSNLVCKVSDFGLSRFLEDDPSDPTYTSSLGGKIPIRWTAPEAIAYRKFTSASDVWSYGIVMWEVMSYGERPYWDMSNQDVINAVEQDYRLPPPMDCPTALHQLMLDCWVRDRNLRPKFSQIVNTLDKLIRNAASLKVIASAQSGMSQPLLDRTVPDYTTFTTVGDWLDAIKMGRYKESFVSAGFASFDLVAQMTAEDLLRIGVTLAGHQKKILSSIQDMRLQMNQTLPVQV
The conditions noted are these: at 0.1 µM.

Assay [3] deals with T2, Ephrin type-B receptor 3 (Homo sapiens). The following applies: at 1 µM.
Assay [4] has as its target T3, Ephrin type-B receptor 4 (Homo sapiens) (UniProt P54760).
T3 sequence (whole entry): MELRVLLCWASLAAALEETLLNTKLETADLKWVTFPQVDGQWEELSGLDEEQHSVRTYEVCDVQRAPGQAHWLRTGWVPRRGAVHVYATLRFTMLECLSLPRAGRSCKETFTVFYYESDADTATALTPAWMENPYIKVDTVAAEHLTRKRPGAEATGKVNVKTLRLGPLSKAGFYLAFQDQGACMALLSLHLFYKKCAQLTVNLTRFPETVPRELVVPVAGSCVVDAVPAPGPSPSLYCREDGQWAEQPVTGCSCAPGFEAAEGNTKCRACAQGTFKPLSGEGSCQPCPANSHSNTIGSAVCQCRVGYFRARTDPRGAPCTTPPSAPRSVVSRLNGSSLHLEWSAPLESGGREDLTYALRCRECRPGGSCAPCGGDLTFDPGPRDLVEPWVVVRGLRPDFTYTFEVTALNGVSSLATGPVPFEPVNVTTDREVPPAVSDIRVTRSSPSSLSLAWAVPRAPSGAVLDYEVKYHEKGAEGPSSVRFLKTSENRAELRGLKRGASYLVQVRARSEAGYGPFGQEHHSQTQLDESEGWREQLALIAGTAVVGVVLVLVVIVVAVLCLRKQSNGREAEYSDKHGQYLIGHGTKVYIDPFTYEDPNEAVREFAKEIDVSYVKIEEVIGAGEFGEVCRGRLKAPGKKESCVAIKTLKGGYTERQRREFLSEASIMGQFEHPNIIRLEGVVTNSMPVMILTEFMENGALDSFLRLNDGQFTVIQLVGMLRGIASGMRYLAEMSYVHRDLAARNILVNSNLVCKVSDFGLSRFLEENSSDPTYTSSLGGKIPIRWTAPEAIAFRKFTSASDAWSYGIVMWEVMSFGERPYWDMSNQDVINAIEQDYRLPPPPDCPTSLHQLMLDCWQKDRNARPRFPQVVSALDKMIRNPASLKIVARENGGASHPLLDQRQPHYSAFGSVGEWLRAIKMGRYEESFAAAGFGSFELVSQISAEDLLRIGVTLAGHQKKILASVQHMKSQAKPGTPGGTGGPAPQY
The conditions noted are these: at 0.1 µM.

Assay [5] concerns the target T3, Ephrin type-B receptor 4 (Homo sapiens). The following applies: at 1 µM.
The target in assay [6] is Receptor tyrosine-protein kinase erbB-2 (Homo sapiens) (UniProt P04626). The following applies: at 0.1 µM.
For assay [7] the target is unchanged. The following applies: at 1 µM.
Assay [8] deals with Receptor tyrosine-protein kinase erbB-4 (Homo sapiens) (UniProt Q15303). The following applies: at 0.1 µM.
Assay [9] has the same target. The following applies: at 1 µM.
Assay [10] addresses Tyrosine-protein kinase Fer (Homo sapiens) (UniProt P16591). The conditions noted are these: at 0.1 µM.
For assay [11] the target is unchanged. The following applies: at 1 µM.
In assay [12] the target is Tyrosine-protein kinase Fes/Fps (Homo sapiens) (UniProt P07332). The following applies: at 0.1 µM.
Tyrosine-protein kinase Fes/Fps (Homo sapiens), sequence (P07332 whole entry): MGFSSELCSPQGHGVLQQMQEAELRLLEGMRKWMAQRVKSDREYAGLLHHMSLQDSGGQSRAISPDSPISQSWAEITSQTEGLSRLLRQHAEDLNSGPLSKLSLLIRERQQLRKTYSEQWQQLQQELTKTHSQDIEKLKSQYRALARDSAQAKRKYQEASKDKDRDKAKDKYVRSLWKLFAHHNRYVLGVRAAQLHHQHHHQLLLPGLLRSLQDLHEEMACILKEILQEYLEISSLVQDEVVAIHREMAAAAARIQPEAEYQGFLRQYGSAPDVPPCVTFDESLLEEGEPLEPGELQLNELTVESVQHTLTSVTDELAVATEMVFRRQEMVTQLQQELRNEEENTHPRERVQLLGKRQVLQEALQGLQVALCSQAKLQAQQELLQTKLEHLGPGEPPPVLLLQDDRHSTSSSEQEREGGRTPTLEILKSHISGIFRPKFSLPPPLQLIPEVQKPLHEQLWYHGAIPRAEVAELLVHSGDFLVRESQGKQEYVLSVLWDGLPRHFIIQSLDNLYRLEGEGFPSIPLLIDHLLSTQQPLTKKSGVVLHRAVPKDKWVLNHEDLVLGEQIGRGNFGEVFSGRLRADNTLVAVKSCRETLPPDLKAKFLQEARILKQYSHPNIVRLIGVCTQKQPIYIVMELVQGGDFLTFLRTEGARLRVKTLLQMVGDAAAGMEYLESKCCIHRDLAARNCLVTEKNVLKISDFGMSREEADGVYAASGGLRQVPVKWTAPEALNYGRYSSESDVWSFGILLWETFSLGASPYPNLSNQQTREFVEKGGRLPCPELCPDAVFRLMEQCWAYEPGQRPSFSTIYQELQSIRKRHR
Assay [13] has the same target. The following applies: at 1 µM.
Assay [14] addresses Fibroblast growth factor receptor 1 (Homo sapiens) (UniProt P11362). The following applies: at 0.1 µM.
For assay [15] the target is unchanged. The following applies: at 1 µM.
Assay [16] deals with Fibroblast growth factor receptor 2 (Homo sapiens) (UniProt P21802). The following applies: at 0.1 µM.
Fibroblast growth factor receptor 2 (Homo sapiens), sequence (P21802 22-821 limits assumed): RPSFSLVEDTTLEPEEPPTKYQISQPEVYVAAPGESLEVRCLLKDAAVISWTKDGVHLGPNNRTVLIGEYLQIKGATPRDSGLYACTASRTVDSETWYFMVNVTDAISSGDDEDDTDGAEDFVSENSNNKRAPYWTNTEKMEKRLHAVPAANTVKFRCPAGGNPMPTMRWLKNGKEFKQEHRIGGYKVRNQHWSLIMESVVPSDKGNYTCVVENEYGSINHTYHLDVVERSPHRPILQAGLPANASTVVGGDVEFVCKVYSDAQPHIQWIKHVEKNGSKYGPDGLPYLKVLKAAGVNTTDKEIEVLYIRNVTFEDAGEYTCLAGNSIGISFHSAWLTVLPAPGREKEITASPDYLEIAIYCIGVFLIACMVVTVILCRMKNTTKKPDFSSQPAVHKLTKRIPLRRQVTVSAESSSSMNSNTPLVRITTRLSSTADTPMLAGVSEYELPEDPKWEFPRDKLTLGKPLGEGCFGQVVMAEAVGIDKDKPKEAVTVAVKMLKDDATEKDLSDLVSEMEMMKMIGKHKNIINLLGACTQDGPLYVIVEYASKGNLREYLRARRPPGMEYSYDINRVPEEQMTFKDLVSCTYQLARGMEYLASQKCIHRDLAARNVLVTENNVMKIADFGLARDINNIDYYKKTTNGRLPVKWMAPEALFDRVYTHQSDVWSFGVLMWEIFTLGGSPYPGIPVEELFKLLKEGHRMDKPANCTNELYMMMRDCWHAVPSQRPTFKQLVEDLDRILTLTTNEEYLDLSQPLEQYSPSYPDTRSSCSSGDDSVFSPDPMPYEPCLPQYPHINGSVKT
For assay [17] the target is unchanged. The conditions noted are these: at 1 µM.
Assay [18] deals with Fibroblast growth factor receptor 3 (Homo sapiens) (UniProt P22607). The following applies: at 0.1 µM.
Fibroblast growth factor receptor 3 (Homo sapiens), sequence (P22607 23-806 limits assumed): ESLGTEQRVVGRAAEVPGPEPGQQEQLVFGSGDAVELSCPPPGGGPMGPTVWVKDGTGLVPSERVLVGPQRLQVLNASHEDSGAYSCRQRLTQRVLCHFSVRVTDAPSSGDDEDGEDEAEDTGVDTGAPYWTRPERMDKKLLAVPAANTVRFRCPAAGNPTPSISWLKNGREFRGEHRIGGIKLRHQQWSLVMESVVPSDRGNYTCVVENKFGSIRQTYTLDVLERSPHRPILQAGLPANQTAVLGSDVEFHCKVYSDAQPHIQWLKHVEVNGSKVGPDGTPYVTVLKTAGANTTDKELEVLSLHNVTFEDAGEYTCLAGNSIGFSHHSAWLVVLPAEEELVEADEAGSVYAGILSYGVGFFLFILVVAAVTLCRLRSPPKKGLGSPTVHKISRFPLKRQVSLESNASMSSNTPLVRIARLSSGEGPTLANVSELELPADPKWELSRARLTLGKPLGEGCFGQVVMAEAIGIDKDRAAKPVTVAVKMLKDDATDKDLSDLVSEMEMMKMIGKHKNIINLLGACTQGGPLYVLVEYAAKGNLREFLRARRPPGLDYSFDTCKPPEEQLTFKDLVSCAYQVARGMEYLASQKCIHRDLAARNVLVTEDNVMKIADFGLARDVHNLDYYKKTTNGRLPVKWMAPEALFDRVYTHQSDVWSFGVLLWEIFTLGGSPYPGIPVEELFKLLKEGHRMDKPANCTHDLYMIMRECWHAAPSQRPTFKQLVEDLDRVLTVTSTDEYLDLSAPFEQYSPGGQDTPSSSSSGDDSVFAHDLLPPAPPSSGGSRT
For assay [19] the target is unchanged. The conditions noted are these: at 1 µM.
Assay [20] deals with Fibroblast growth factor receptor 4 (Homo sapiens) (UniProt P22455). The following applies: at 0.1 µM.
Fibroblast growth factor receptor 4 (Homo sapiens), sequence (P22455 22-802 limits assumed): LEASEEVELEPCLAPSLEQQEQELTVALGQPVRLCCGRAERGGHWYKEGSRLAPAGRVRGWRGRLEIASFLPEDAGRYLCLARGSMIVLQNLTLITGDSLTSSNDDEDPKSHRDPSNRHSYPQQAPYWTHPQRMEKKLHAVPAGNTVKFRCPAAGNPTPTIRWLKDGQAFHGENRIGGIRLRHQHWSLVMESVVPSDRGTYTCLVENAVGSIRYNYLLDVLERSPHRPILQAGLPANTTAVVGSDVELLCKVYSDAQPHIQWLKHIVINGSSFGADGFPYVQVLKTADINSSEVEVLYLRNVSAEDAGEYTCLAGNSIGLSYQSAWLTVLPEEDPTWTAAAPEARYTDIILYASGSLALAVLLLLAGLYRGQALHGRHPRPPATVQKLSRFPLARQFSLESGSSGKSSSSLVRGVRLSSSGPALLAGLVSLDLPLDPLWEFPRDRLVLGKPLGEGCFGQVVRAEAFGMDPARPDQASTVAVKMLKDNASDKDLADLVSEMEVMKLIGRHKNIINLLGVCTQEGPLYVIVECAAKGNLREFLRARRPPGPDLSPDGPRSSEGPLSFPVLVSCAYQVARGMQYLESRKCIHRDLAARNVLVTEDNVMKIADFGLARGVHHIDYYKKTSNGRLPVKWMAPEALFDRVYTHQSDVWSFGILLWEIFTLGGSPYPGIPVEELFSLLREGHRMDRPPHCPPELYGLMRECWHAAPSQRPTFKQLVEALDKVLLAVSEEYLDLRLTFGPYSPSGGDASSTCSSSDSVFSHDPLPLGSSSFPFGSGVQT

Fibroblast growth factor receptor 1 (Homo sapiens), sequence (P11362 22-822 limits assumed): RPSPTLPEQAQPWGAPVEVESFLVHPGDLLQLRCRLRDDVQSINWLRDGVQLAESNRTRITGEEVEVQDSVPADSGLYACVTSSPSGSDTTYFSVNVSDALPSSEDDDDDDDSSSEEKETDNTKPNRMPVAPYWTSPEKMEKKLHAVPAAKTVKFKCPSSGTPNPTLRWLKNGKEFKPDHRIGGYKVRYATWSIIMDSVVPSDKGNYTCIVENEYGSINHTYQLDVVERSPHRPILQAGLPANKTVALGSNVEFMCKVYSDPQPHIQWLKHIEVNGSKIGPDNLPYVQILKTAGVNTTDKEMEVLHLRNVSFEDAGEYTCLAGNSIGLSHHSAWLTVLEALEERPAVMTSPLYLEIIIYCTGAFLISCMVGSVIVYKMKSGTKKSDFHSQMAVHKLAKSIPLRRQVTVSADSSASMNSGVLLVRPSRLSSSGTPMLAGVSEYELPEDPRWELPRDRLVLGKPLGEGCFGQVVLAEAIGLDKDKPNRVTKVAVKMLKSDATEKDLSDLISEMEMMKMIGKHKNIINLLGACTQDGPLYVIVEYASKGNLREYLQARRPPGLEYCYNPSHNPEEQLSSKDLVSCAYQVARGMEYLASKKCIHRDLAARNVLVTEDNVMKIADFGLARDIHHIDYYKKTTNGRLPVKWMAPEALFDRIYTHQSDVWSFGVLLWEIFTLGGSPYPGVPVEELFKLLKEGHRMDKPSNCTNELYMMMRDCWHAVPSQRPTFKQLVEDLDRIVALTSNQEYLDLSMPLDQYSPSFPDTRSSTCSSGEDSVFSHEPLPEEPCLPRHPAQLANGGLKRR
Tyrosine-protein kinase Fer (Homo sapiens), sequence (P16591 whole entry, looked up): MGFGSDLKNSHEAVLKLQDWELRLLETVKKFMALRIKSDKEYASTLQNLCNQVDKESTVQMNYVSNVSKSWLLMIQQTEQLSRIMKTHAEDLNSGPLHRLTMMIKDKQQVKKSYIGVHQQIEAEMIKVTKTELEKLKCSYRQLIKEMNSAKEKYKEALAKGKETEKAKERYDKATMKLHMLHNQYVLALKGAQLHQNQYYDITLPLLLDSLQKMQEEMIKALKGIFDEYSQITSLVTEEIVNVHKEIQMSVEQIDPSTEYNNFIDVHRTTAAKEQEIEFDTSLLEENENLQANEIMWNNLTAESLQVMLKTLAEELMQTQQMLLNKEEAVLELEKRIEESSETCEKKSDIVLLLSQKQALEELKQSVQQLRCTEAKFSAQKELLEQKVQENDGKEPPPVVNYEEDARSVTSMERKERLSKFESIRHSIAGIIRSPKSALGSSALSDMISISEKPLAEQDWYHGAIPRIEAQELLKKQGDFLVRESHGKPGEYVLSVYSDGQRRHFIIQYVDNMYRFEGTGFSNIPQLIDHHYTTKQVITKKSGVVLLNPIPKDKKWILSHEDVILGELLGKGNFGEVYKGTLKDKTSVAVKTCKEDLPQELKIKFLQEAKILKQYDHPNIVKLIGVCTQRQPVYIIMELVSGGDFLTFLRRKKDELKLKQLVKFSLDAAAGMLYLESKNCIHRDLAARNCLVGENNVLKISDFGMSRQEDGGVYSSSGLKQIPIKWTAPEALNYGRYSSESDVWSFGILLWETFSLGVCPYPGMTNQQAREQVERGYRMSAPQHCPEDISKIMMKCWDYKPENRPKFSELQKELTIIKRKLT

As usually defined, the inhibition is the change of the read-out against control, counted positive when it falls. For `COc1cccc(Nc2nccc(-c3cnn4ncccc34)n2)c1`, the inhibition in [1] was 36%; in assay [2] it was 1.65%; in [3], -3.88%; in assay [4], 2.75%; in assay [5], 16.1%; in [6], -0.16%. The inhibition in assay [7] came out at 1.64%; in assay [8] it was 8.21%; in assay [9], 3.05%; in assay [10], 9.45%; in assay [11], 48%; in [12], 8.87%. Also, the inhibition in assay [13] was 50.3%; in assay [14], -2.04%; in assay [15] it was 4.55%; in assay [16], 1.68%; in assay [17] it was 16.6%; in [18], 0.93%. The figures for the inhibition in [19] and in assay [20] were 10.9% and 1.56%, respectively.

Turning to `CCN1CCC(C(=O)Nc2n[nH]c3nnc(-c4cccc(F)c4F)cc23)CC1`, the inhibition was 0.53% in assay [1]; 0.69% in assay [2]; 1.64% in assay [3]; 0.49% in assay [4]; -0.12% in [5]; 1.2% in assay [6]. The inhibition in assay [7] was 0.02%; in [8] it was -0.85%; in assay [9], 0.79%; in [10], -0.15%; in assay [11], 1.37%; in assay [12], -0.22%. In addition, the inhibition in assay [13] is -1.05%; in [14], -4.59%; in [15] it was -1.81%; in [16] it was -0.41%; in assay [17] it was -2.18%; in [18] it was -0.59%. Also, the inhibition is 2.01% in assay [19] and 1.8% in [20].

For `c1ccc(-c2n[nH]cc2-c2ccnc(-c3ccc(OCCn4ccnc4)cc3)c2)nc1`, the inhibition in assay [1] was 0.77%; in assay [2], 1.4%; in [3], -0.01%; in assay [4] it was 0.04%; in assay [5], -0.88%; in assay [6] it was 0.33%. The inhibition in assay [7] is -1.51%; in assay [8], -1.46%; in assay [9], 3.39%; in assay [10] it was 1.51%; in assay [11] it was 1.84%; in assay [12], -0.05%. The inhibition in assay [13] was -0.73%; in assay [14], -3.47%; in [15] it was 3.09%; in [16] it was 0.47%; in assay [17] it was 2.51%; in assay [18] it was 1.79%. Also, the figures for the inhibition in [19] and in assay [20] were 4.74% and 1.45%, respectively.

Take `Cn1c(-c2nonc2N)nc2cnccc21`: the inhibition in assay [1] was determined as 3.92%; in assay [2], 3.54%; in assay [3], 4.62%; in [4], 2.84%; in assay [5] it was 2%; in assay [6] it was 4.78%. Moreover, the inhibition in assay [7] stood at 3.42%; in assay [8], 14.9%; in assay [9], 17.3%; in [10], 3.92%; in assay [11], 6.7%; in assay [12], 2.6%. The inhibition was found to be 3.53% in assay [13]; 4.78% in assay [14]; 2.36% in assay [15]; 2.83% in assay [16]; 1.91% in [17]; 5.11% in assay [18]. For the same compound, the values for the inhibition in [19] and in assay [20] were 1.94% and -0.24%, respectively.

Consider `Cc1c2ccc(N(C)c3ccnc(Nc4cccc(S(N)(=O)=O)c4)n3)cc2nn1C`, for which the inhibition in [1] came out at 23.3%; in assay [2], 3.38%; in assay [3], 0.55%; in [4] it was 0.19%; in [5] it was 10.3%; in assay [6], 1.55%. The inhibition is -3.44% in assay [7]; 5.59% in [8]; 12.1% in [9]; 25.1% in [10]; 74.1% in assay [11]; 15.2% in [12]. In addition, the inhibition in assay [13] is 56.1%; in [14], 24.9%; in assay [15], 62.6%; in [16], 50%; in [17] it was 69.9%; in [18], 35.5%. Also, the inhibition was determined as 70.1% in [19] and 2.26% in [20].

`Nc1nccc(-c2c(-c3ccc(F)cc3)ncn2C2CCNCC2)n1`: the inhibition in assay [1] is 3.74% and 17%; in assay [2], -8.29% and 1.29%; in assay [3] it was -2.02% and 2.97%; in assay [4], -1.79% and 2.99%; in [5], 1.69% and 3.45%; in assay [6], -4.63% and -1.31%. Further, the inhibition in assay [7] was -2.23% and 2.46%; in assay [8] it was 3.28%; in assay [9], -6.69% and 9.1%; in assay [10], -1.84% and 2.2%; in [11], -1.75% and 3.19%; in assay [12] it was -3.81% and -0.12%. Moreover, the inhibition in [13] is -3.68% and -0.18%; in [14] it was -5.66% and -0.16%; in assay [15], -4.83% and 1.62%; in [16] it was -3.3% and 0.04%; in assay [17], -3.58% and 1.03%; in assay [18] it was -3.25% and 3.33%. In addition, the inhibition in assay [19] is -1.53% and 2.36%; in assay [20], -0.08% and 3.95%.
